Screens deposited in PubChem BioAssay by The Scripps Research Institute Molecular Screening Center.
In the library only some 1.1% were active in any assay of this set; here they are far more common.
HTR5A ag ctr: activates human HTR5A in OPRM1-OPRD1 agonist counter-screen | HTR5A agonist assay, luminescence, cell-based | AID 504692 | activation, % at 9.3 µM | P47898 | 340,000 tested, 0.61% active; in the data active means activation mostly above about 9.5%, no sharp cut-off; inactive means mostly below about 7.6%;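 further: 0% = cells with vehicle only and 100% = reference agonist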
MOR-DOR inv ag: inverse agonists of human mu-delta opioid receptor heterodimerization; P35372+P41143; cell-based MOR-DOR heterodimer luminescence, inverse agonism; inhibition, % at 9.3 µM; 340,000 tested, 0.21% active; AID 504357; in the data active means inhibition above about 22%, passing the limit was not always enough;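 further: 0% = cells with DMSO and 100% = wells without cells with DMSO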
HTR5A inv ctr: counter-screen for OPRM1-OPRD1 inverse agonists: human HTR5A inverse agonism; HTR5A cell line, luminescence; P47898; inhibition, % at 9.3 µM; AID 504634; 340,000 tested, 0.083% active; in the data active means inhibition mostly above about 23%, no sharp cut-off; inactive means mostly below about 18%;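 further: 0% = cells with DMSO and 100% = no-cell wells with DMSO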
OPRM1-OPRD1 ag: agonists of human mu-delta opioid receptor heterodimerization | activation, % at 9.3 µM | cells, OPRM1-OPRD1 heterodimerization, luminescence | 340,000 tested, 0.3% active | AID 504326;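 further: 0% = vehicle-treated cells and 100% = reference agonist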
OPRM1-D1 ag cf: confirmation of human OPRM1-OPRD1 heterodimerization agonists | shares compounds with OPRM1-OPRD1 ag | cells, MOR-DOR heterodimerization, luminescence complementation | activation, % at 9.3 µM | 830 tested, 45% active;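 further: 0% = vehicle-treated cells and 100% = reference agonist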
HTR5A ag counter: HTR5A agonism, opioid heterodimer counter-screen; shares compounds with OPRM1-OPRD1 ag; HTR5A agonist counterscreen, cell luminescence; activation, % at 9.3 µM; 830 tested, 8% active; AID 504905; in the data active means activation above about 17%;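 further: 0% = vehicle-treated cells and 100% = reference agonist response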
Active calls of the source: *; i = inactive; . = not tested or not shown. Unless noted, no stated cut-off is given here; in the data, active means activation above about 18%; inactive means the rest.

SMILES	HTR5A ag ctr	MOR-DOR inv ag	HTR5A inv ctr	OPRM1-OPRD1 ag	OPRM1-D1 ag cf	HTR5A ag counter
O=C(NCc1ccccc1F)c1ccc(S(=O)(=O)N2CCCCCC2)cc1	2	6	-5	-1	.	.
CCc1ccccc1NC(=O)Cn1nc(C(F)(F)F)c2c1CCC2	-9	-6	11	1	.	.
CCOC(=O)CSc1n[nH]c(=O)n1CCc1ccccc1	2	-2	-8	0	.	.
Cc1ccc(Cn2ccc(=O)c(OCc3c(Cl)cccc3Cl)c2C)cc1	2	-169	-15	28*	0	24*
CCN(CC(=O)Nc1ccc(NC(C)=O)cc1)C(=O)CN1C(=O)C2CCCCC2C1=O (configuration not stated)	-4	-10	12	2	.	.
CC(C)(C)CC(=O)NCCc1csc(-c2ccccc2)n1	-4	5	-11	-1	.	.
CN(C)C(CNC(=O)CCS(=O)(=O)c1ccccc1)c1ccccc1 (configuration not stated)	-1	-270	3	60*	4	2
Cc1ccc2sc(N(CCCN(C)C)C(=O)c3ccc(S(=O)(=O)N4CCc5ccccc5C4)cc3)nc2c1C	-5	-136	-11	21*	0	1
COc1ccc(-n2c3c(cc(C(=O)NNc4ccccc4C)c2=O)C(=O)CC(C)(C)C3)cc1	3	-470	-7	99*	133*	-1
Cc1nn(-c2ccc(F)cc2)c2sc(C(=O)N3CCCCCC3)cc12	-3	5	-8	-1	.	.
COc1ccc(NC(=O)NNC(=O)COc2ccc([N+](=O)[O-])c(C)c2)cc1OC	2	18	-23	-3	.	.
CN(C)CCCN(C(=O)c1ccc(S(=O)(=O)N2CCc3ccccc32)cc1)c1nc2ccc(F)cc2s1	5	i	-42	179*	-3	-7
O=C(Nc1ccncc1)c1cc(-c2cccc(Br)c2)nc2ccccc12	26*	-336	-56	52*	11	6
COc1ccc(C2CC(=O)Oc3cc(C)c(Cl)c(C)c32)cc1 (configuration not stated)	-1	-7	5	1	.	.
N=c1n(Cc2ccc(Cl)cc2)c2ccccc2n1CC(O)COc1ccccc1 (configuration not stated)	14*	i	-41	94*	-2	0
O=[N+]([O-])c1ccc(COc2cccc3cccnc23)cc1	-2	4	9	-1	.	.
COc1ccc(NC(=O)N2CCCC(c3nc(-c4ccc(OC)cc4)no3)C2)cc1 (configuration not stated)	0	1	0	0	.	.
CCOC(=O)C1(CCOc2ccccc2)CCN(Cc2ccc(O)c(Cl)c2)CC1	-6	-36	22	7	.	.
Cc1cccc(NC(=S)NCC(c2cccnc2)N(C)C)c1 (configuration not stated)	-1	i	5	218*	210*	-3
CN(C)C(CNC(=S)Nc1cccc(Cl)c1)c1cccnc1 (configuration not stated)	1	i	18	324*	331*	5
CN(C)CCCN(C(=O)c1ccc(S(=O)(=O)N2CCCCCC2)cc1)c1nc2c(F)cc(F)cc2s1	6	-299	9	55*	111*	0
CC1CCCCC1NC(=O)c1ccc(NC2=NC3CS(=O)(=O)CC3S2)cc1 (configuration not stated)	0	15	2	-3	.	.
Cc1ccc(/C=N/NC(=O)CSc2nnc(-c3ccc(Cl)cc3)n2-c2ccc(Cl)cc2)o1	11	-186	-32	37*	18	17*
Cn1nccc1C(=O)c1ccc(Cl)cc1	6	18	-16	-4	.	.
CN(C)C(CNC(=O)/C=C/c1cccc(Cl)c1)c1ccccc1 (configuration not stated)	-3	i	9	275*	10	6
O=c1c2ccccc2nc2n1CCc1c-2[nH]c2ccccc12	14	-40	-29	7	.	.
COc1ccc(N2CCN(CC(=O)Nc3ccccc3C(=O)NCc3ccccc3)CC2)cc1	6	-19	-14	5	.	.
CCc1cccc(C)c1NC(=S)NCC(c1cccnc1)N(C)C (configuration not stated)	-4	i	10	139*	129*	2
O=S(=O)(c1c(Cl)cc(Br)cc1Cl)N1CCN(C(=S)NC2CC2)CC1	0	-413	1	85*	122*	4
